Assay [1] is described as follows: ATG_XTT_Cytotoxicity: Cytotoxicity Assessment in the Attagene TRANS-FACTORIAL HepG2 Assay (AID 2283584).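 On AC50: XTT signal for cell number as viability in transfected HepG2 cells; cells exposed to compound for 24 h before reading; active means loss of viability signal versus DMSO baseline.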 The gist of the method: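 HepG2 cells transiently transfected with GAL4-UAS multiple reporter units, dosed 24 h; cytotoxicity read by XTT as loss of signal versus DMSO baseline.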
Assay [2] is described as follows: TOX21_p53_BLA_p2_viability: Viability Assessment in the Tox21 HCT-116 p53 Agonism Beta-lactamase Assay, Phase 2 (AID 2283591).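 Further: actives lower the ATP signal meaning cytotoxicity.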 Put shortly: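 HCT116 p53-bla cells, 4000/well, dosed after 5 h plating (217-fold dilution of DMSO stocks) and incubated 16 h at 37C. Viability taken as cellular ATP by CellTiter-Glo luminescence after 30 min RT; signal loss marks cytotoxicity.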

In assay [3] the target is Cellular tumor antigen p53 (Homo sapiens) (UniProt P04637). Briefly: TOX21_p53_BLA_p2_ratio: Tox21 HCT-116 p53 Agonism Beta-lactamase Assay, Ratio, Phase 2 (AID 2283592). Put shortly:
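First, HCT116 reporter cells settle for 5 h at 37C. Next, DMSO compound solutions are pinned in (217-fold dilution) and left 16 h. Finally, CCF4-AM substrate is loaded 2 h at room temperature and the 460/530 nm ratio read.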

Assay [4] in a line: TOX21_p53_BLA_p3_viability: Viability Assessment in the Tox21 HCT-116 p53 Agonism Beta-lactamase Assay, Phase 3 (AID 2283593).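 Further: cells exposed to compound for 16 h before reading.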 The gist of the method:
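HCT116 cells, 4000/well, dosed 5 h after plating by pin transfer (217-fold dilution from DMSO stock) and incubated 16 h at 37C, 5% CO2. Viability read as ATP luminescence with CellTiter-Glo after 30 min at room temperature.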

The target in assay [5] is Cellular tumor antigen p53 (Homo sapiens) (UniProt P04637). Briefly: TOX21_p53_BLA_p3_ratio: Tox21 HCT-116 p53 Agonism Beta-lactamase Assay, Ratio, Phase 3 (AID 2283596). Put shortly:
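Cells were seeded at 4000/well, rested 5 h at 37C, then dosed with DMSO compound solutions (217-fold dilution) for 16 h. CCF4-AM substrate was loaded for 2 h at room temperature, and the 460/530 nm emission ratio was fitted for gain of signal versus DMSO.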

The nature of assay [6]: TOX21_p53_BLA_p4_viability: Viability Assessment in the Tox21 HCT-116 p53 Agonism Beta-lactamase Assay, Phase 4 (AID 2283597).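 Further: hits lower the luminescence signal meaning cytotoxicity.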 Put shortly:
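4000 HCT116 cells per well; 5 h attachment; compounds from DMSO, 217-fold dilution; 16 h at 37C. Then CCF4-AM, 2 h RT, followed by CellTiter-Glo, 30 min RT, luminescence. Decrease = cytotoxicity.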

Assay [7] can be described thus: TOX21_p53_BLA_p5_viability: Viability Assessment in the Tox21 HCT-116 p53 Agonism Beta-lactamase Assay, Phase 5 (AID 2283600). The gist of the method:
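Decreased CellTiter-Glo luminescence denotes lost viability. Exposure: 16 h at 37C, 5% CO2, with compounds from DMSO stocks diluted 217-fold in wells of 4000 cells.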

Assay [8] deals with Cellular tumor antigen p53 (Homo sapiens) (UniProt P04637). Nature of the assay: TOX21_p53_BLA_p4_ratio: Tox21 HCT-116 p53 Agonism Beta-lactamase Assay, Ratio, Phase 4 (AID 2283601). The gist of the method: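 HCT-116 p53 beta-lactamase reporter cells (4000/well) preincubated 5 h, then compound (217-fold dilution of DMSO stock) for 16 h at 37C. CCF4-AM substrate added 2 h at room temperature; 460/530 nm emission ratio fitted upward versus DMSO.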
Chain of Cellular tumor antigen p53 (Homo sapiens) (P04637 whole entry, looked up): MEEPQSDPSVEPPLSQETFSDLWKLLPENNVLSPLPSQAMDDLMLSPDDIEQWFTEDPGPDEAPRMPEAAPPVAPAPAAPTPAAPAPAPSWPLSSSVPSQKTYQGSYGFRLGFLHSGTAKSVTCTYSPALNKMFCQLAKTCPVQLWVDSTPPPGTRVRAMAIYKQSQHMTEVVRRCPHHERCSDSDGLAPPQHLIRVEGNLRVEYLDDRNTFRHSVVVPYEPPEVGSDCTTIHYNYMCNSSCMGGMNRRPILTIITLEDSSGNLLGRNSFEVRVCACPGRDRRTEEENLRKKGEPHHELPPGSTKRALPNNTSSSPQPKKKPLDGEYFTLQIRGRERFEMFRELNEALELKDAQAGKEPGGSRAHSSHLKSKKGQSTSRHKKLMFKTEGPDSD

For assay [9] the target is unchanged. Nature of the assay: TOX21_p53_BLA_p5_ratio: Tox21 HCT-116 p53 Agonism Beta-lactamase Assay, Ratio, Phase 5 (AID 2283599). Put shortly:
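HCT-116 p53-bla cells (4000/well) plated 5 h, dosed with compound (217-fold DMSO dilution) for 16 h at 37 C; CCF4-AM substrate 2 h at room temperature. Activity is the 460/530 nm emission ratio (405 nm excitation), fitted in gain-of-signal direction versus DMSO.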

Records with an inconclusive call do not appear. Activity calls are given as the source filed them. How the source made its calls: active means hit-call score of the fitted dose curve at least 0.9, where 1 is the maximum; inconclusive means response in the unintended direction; inactive means score below 0.9.

Take `CN1C(=O)c2ccccc2C1=O`: the molecule was called inactive in assay [1], in [2], in assay [3], in assay [4], in assay [5] and in assay [6]. Further, the molecule was called inactive in assay [7] and in [8].

Regarding `CCC(C)c1cc([N+](=O)[O-])cc([N+](=O)[O-])c1OC(=O)OC(C)C` (centres undefined), the molecule was called inactive in assay [1], in assay [2], in assay [4], in assay [6], in assay [7] and in assay [8]. The concentration at half-maximal activity (AC50) in assay [3] is 7.55 µM (active); in [5] it was 35.3 µM (active).

With `C=Cc1ccc(C)cc1`, the call in assay [1], in assay [2], in [3], in [4], in [5] and in assay [6] was inactive. In addition, the outcome in [7] and in assay [8] was inactive.

Regarding `O=c1[nH]c(=O)c2cn[nH]c2[nH]1`, the outcome in [1], in assay [2], in assay [3], in assay [4], in [5] and in [8] was inactive.

In the case of `CC(C)C(OC(=O)c1ccccc1)C(C)(C)COC(=O)c1ccccc1` (centres undefined), the outcome in [1], in [2], in [3], in [4], in [6] and in assay [9] was inactive.

Turning to `Cc1ccc(-c2ccccc2)cc1`, the result in assay [1], in [2], in assay [3], in assay [4], in assay [5] and in [9] was inactive. In addition, the outcome in [7] was inactive.

As to `Cc1cccc(Nc2ccccc2)c1`, the molecule was called inactive in assay [1], in [2], in [3], in assay [5], in assay [6] and in assay [9]. Moreover, the outcome in [8] was inactive.

As for `C=C(C)CNCC`, the outcome in assay [1], in assay [2], in [3], in assay [5], in assay [6] and in assay [9] was inactive. The outcome in assay [8] was inactive.

Regarding `COc1ccc(CCC(C)=O)cc1`, the result in assay [1], in assay [2], in assay [3], in [9] and in [8] was inactive.

As to `O=C(Nc1ccc2c(O)c(N=Nc3ccc(N=Nc4ccc(S(=O)(=O)O)cc4)cc3)c(S(=O)(=O)O)cc2c1)c1ccccc1`, the call in [1], in assay [2], in assay [6] and in assay [8] was inactive.

As to `O=c1c(O)c(-c2ccc(O)cc2)oc2cc(O)cc(O)c12`, the call in assay [1], in assay [2], in [3], in assay [9] and in assay [8] was inactive.

`CCC(C)S` (centres undefined): the outcome in [1], in assay [2], in assay [3], in [9] and in assay [7] was inactive.

As for `CCCCSCCCC`, the molecule was called inactive in [1], in assay [2], in assay [3], in assay [5], in assay [9] and in assay [7].

As for `Cc1occc(=O)c1OC(=O)C(C)C`, the call in [1], in assay [3], in assay [4] and in [5] was inactive.

In the case of `O=C(CS)OCCOC(=O)CS`, the call in [1], in [2] and in assay [6] was inactive. In addition, the AC50 is 42.9 µM (active) in assay [3], 39.3 µM (active) in [5], 58.3 µM (active) in [9] and 53.3 µM (active) in assay [8].

On to `COc1ccc(N=Nc2cc(C)c(N=Nc3ccc(S(=O)(=O)O)cc3)cc2OC)cc1`, for which the molecule was called inactive in assay [1], in assay [2], in assay [5], in [6], in assay [9] and in assay [7]. The outcome in assay [8] was inactive.

With `O=C1NC2NC(=O)NC2N1` (centres undefined), the call in [1], in [2], in assay [3], in [6], in [9] and in assay [7] was inactive. The outcome in [8] was inactive.

As for `Cc1cc(C)nc(NS(=O)(=O)c2ccc(N)cc2)n1`, the result in assay [1], in [2], in [3], in [6], in assay [9] and in assay [7] was inactive. Besides, the outcome in assay [8] was inactive.

Turning to `CC(C)(C)c1ccc(C(=O)O)cc1`, the call in assay [1], in [2], in [3], in [7] and in assay [8] was inactive.

Consider `COC(C)(C)CC(C)=O`, for which the result in assay [1], in assay [2] and in assay [5] was inactive.

With `c1ccc(CCc2ccccc2)cc1`, the outcome in [1], in [2], in assay [3], in assay [9] and in assay [8] was inactive.

With `CCCCCCCCCCCCCCN(CCO)CCO`, in assay [1], the concentration at half-maximal activity (AC50) is 28.3 µM (active). Besides, the molecule was classed as inactive in assay [2], in [3], in [5], in [6], in assay [7] and in [8].

Values taken from PubChem BioAssay (EPA / NIEHS).
